From PubChem BioAssay (NCI)
About 83,000 compounds went through this panel and 20% of them were active in at least one assay; those are over-represented in the sample as a whole.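 Method: cells in 96-well plates; compound added at one concentration; 48 h incubation; percent growth measured; values under 10 scored active.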 The source made the active and inactive calls.

Experiments:
Assay in all cases: NCI-60 one-dose screen, 48 h (100 = growth as untreated, 0 = no growth, -100 = all killed)
Settings in all cases: 10 µM
[1] = test system: RPMI-8226 leukemia
[2] = test system: OVCAR-8 ovarian
[3] = test system: OVCAR-5 ovarian
[4] = test system: OVCAR-4 ovarian
[5] = test system: SK-OV-3 ovarian
[6] = test system: OVCAR-3 ovarian
[7] = test system: HS 578T breast
[8] = test system: NCI/ADR-RES ovarian
[9] = test system: T-47D breast
[10] = test system: BT-549 breast
[11] = test system: MDA-MB-435 melanoma
[12] = test system: SW-620 colon
[13] = test system: MCF7 breast
[14] = test system: HCT-116 colon
[15] = test system: HCC-2998 colon
[16] = test system: KM12 colon

Measured: growth

CCN(CC)CCN1CC(=O)Nc2cc(Cl)ccc21
inactive: [1] 109% | [2] 108% | [3] 102% | [4] 103% | [5] 110% | [6] 109% | [7] 94.4% | [8] 94.2% | [9] 107% | [10] 107% | [11] 98.8% | [12] 86.4% | [13] 104% | [14] 102% | [15] 102% | [16] 103%

CCN(CC)CCSCCN(CC)CC
inactive: [1] 105% | [2] 101% | [3] 94.3% | [4] 96.4% | [5] 98.9% | [6] 108% | [7] 106% | [8] 108% | [9] 94% | [10] 105% | [11] 101% | [12] 99.2% | [13] 99.1% | [14] 107% | [15] 119% | [16] 107%

CC(=O)c1cc(Br)ccc1O
inactive: [1] 105% | [2] 112% | [3] 92.3% | [4] 105% | [5] 126% | [6] 118% | [7] 108% | [8] 107% | [9] 114% | [10] 110% | [11] 99.1% | [12] 102% | [13] 102% | [14] 112% | [15] 101% | [16] 102%

NC1=NC(=O)C(c2ccccc2)(c2ccccc2)S1
inactive: [1] 96.3% | [2] 107% | [3] 109% | [4] 97% | [5] 105% | [6] 119% | [7] 108% | [8] 109% | [10] 118% | [11] 121% | [12] 108% | [13] 105% | [14] 106% | [15] 108% | [16] 107%

O=C(O)c1ccc(P(=O)(O)O)c([N+](=O)[O-])c1
inactive: [1] 102% | [2] 98% | [3] 107% | [4] 104% | [5] 107% | [6] 111% | [7] 104% | [8] 108% | [9] 104% | [10] 102% | [11] 96% | [12] 98.2% | [13] 99.3% | [14] 113% | [15] 111% | [16] 105%

CC1=C(N2CCOCC2)C(N2CCOCC2)=C(C)C(=O)C1=O
inactive: [1] 105% | [2] 97.2% | [3] 97.6% | [4] 104% | [5] 105% | [6] 109% | [7] 109% | [8] 110% | [9] 95.1% | [10] 110% | [11] 103% | [12] 105% | [13] 92.5% | [14] 108% | [15] 109% | [16] 105%

Nc1nccc(Nc2ccccc2)n1
inactive: [1] 96.6% | [2] 100% | [3] 95.9% | [4] 108% | [5] 109% | [6] 114% | [7] 107% | [8] 111% | [9] 112% | [10] 103% | [11] 107% | [12] 106% | [13] 107% | [14] 109% | [15] 114% | [16] 101%

COc1ccc2c(c1)C(=O)c1c-2c(OCCN2CCCCC2)nc2ccc(OC)cc12
active: [12] 8.07% | [13] 9.47% | [14] 7.15%
inactive: [1] 16.4% | [2] 18.6% | [3] 63.6% | [4] 41.9% | [5] 34.5% | [6] 22% | [7] 57.8% | [8] 26% | [9] 36.6% | [10] 51.3% | [15] 39.8% | [16] 29.2%

FC(F)(F)c1ccc2nc(-c3nc(-c4ccccc4)n4ccccc34)[nH]c2c1
active: [4] -3.4% | [14] 8.85%
inactive: [1] 51.6% | [2] 17.3% | [3] 85.6% | [5] 52.8% | [6] 79.1% | [7] 103% | [8] 44.4% | [9] 48.3% | [10] 85.9% | [12] 72% | [13] 38.3% | [15] 82.6% | [16] 52.4%

CCCCCCCCCCCCCCCCCC(=O)OCCCCCCC
inactive: [1] 96.8% | [2] 102% | [3] 106% | [4] 110% | [5] 105% | [6] 101% | [7] 109% | [9] 99.6% | [10] 110% | [11] 94.6% | [12] 97.5% | [13] 107% | [14] 118% | [15] 102% | [16] 97.6%

O=C(Nc1ccc(Cl)c([N+](=O)[O-])c1)Nc1nc2ccccc2s1
active: [1] 7.17%
inactive: [2] 85.3% | [3] 103% | [4] 67.1% | [5] 84.9% | [6] 79.5% | [7] 103% | [8] 80.9% | [9] 36.8% | [10] 88.3% | [11] 89.4% | [12] 99.4% | [13] 79% | [14] 66.3% | [15] 86.3% | [16] 106%

CCN(CC)CCNc1ccc(CO)c2oc3cc(Cl)ccc3c(=O)c12
inactive: [1] 85.7% | [2] 59.4% | [3] 104% | [4] 78.7% | [5] 92.9% | [6] 91.8% | [7] 99% | [8] 74.2% | [9] 117% | [10] 94.9% | [11] 78.4% | [12] 71.3% | [13] 64.5% | [14] 58.6% | [15] 88.3% | [16] 98.6%

O=C1/C(=C\c2ccccc2)CN(C(=O)c2ccccc2F)C/C1=C\c1ccccc1
active: [1] -40.3% | [6] -20.1% | [7] -10.1% | [10] -24.6% | [11] -35.6% | [12] -71.7% | [13] -37.6% | [14] -84.8% | [15] -84.1%
inactive: [2] 10.6% | [3] 64.9% | [4] 28.8% | [5] 36.6% | [8] 23.8% | [9] 42.7%

CCOC(=O)CNC(=O)CCCCSc1ncnc2nc[nH]c12
inactive: [1] 107% | [2] 108% | [3] 90.1% | [4] 111% | [5] 115% | [6] 112% | [7] 107% | [8] 97.3% | [9] 100% | [11] 110% | [12] 107% | [13] 91.9% | [14] 101% | [16] 108%
active: [15] -18%

Cc1ccc(-c2nc(/C=C3/C(=O)N(C)c4ccc(F)cc43)c3ccccn23)cc1
inactive: [1] 115% | [2] 99.3% | [3] 106% | [4] 114% | [5] 105% | [6] 112% | [7] 107% | [8] 105% | [9] 109% | [10] 99.9% | [11] 111% | [12] 105% | [13] 78.6% | [14] 89.3% | [15] 104% | [16] 101%

C[C@]12CC[C@@H]3c4ccc(O)cc4C[C@@H](O)[C@H]3[C@@H]1CC[C@@H]2O
inactive: [1] 103% | [2] 106% | [3] 111% | [4] 105% | [5] 116% | [6] 114% | [7] 117% | [8] 113% | [9] 118% | [10] 102% | [11] 95.8% | [12] 110% | [13] 115% | [14] 105% | [15] 118% | [16] 111%

Cc1ccc(NC(=O)Nc2cccnc2)cc1NC(=O)Nc1cccnc1
inactive: [1] 42.9% | [2] 73.8% | [3] 110% | [4] 77.7% | [5] 101% | [6] 93.2% | [7] 95.7% | [8] 87.6% | [9] 58% | [10] 98.1% | [11] 73.9% | [12] 108% | [13] 81% | [14] 90.2% | [15] 87.7% | [16] 87.2%

CN(C)CCN=c1nc2c(c(N)n1-c1ccccc1)c(=S)n(-c1ccccc1)c(=S)n2-c1ccccc1
active: [1] -4.61% | [6] -48.7% | [9] -19.4% | [10] 4.45% | [11] -64.5% | [12] -59.1% | [14] -22.1% | [15] -39.6% | [16] 0.204%
inactive: [2] 33.6% | [3] 63.1% | [4] 41.7% | [5] 76.3% | [7] 12.3% | [8] 58.7% | [13] 17.9%
